# Data: PubChem BioAssay (EPA / NIEHS)
# Results filed as inconclusive are left out. The source made the active and inactive calls. How the source made its calls: active means hit-call score of the fitted dose curve at least 0.9, where 1 is the maximum; inconclusive means response in the unintended direction; inactive means score below 0.9.
# Experiment: Tanguay_ZF_120hpf_JAW_legacy: (Legacy) Oregon State University Tanguay Lab 120 Hour Post-fertilization zebrafish Assay for Jaw Malformation (AID 2283638)
# Summary of the method: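 Wild-type 5D embryos, chorion removed at 4 hpf, dosed singly from 6 hpf; 28C static, sealed, foil-covered, to 120 hpf. Endpoint: jaw defect yes/no (brightfield); mortality excludes scoring.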
row,SMILES,outcome
1,CCOC(=O)CCC(=O)OCC,inactive
2,Clc1cc(Cl)c(Cl)cc1Cl,inactive
3,CNCc1cc(F)ccc1Oc1ccc(Cl)c(Cl)c1,inactive

# Experiment: Tanguay_ZF_120hpf_OTIC_legacy: (Legacy) Oregon State University Tanguay Lab 120 Hour Post-fertilization zebrafish Assay for Otic Vesicle Malformation (AID 2283639)
# Summary of the method: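 Binary scoring of otic vesicle defects at 120 hpf in zebrafish (Tropical 5D) held under static exposure at 28C, sealed and shaded, with final DMSO 0.64%. Embryos dying by 24 or 120 hpf excluded; fitted positively against DMSO.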
SMILES,outcome,AC50
Nc1nc(N)c2nc(CNc3ccc(C(=O)N[C@@H](CCC(=O)O)C(=O)O)cc3)cnc2n1,inactive,–
O=C(O)Cc1ccccc1Nc1c(Cl)cccc1Cl,inactive,–
CC1(C)CC(N=C=O)CC(C)(CN=C=O)C1 (stereo not given),inactive,–
CC(C)c1ccc(C(=O)N=C(N)N)cc1S(C)(=O)=O,inactive,–
Cc1ccc(C(C)C)c(O)c1,inactive,–
O=c1[nH]cc(F)c(=O)[nH]1,inactive,–
Cc1oc(-c2ccccc2)nc1CCOc1cccc2c1ccn2CCC(=O)O,inactive,–
CCOc1ccc2c(c1)C(C)=CC(C)(C)N2,inactive,–
COc1cc(C=O)ccc1O,–,59.2 µM (active)
CCCCCCOCCO,inactive,–
COc1ccc2c(c1)c(CC(=O)O)c(C)n2C(=O)c1ccc(Cl)cc1,inactive,–
CNC(=O)[C@H]1O[C@@H](n2cnc3c(NCc4cc(Cl)ccc4OCc4cc(C)no4)ncnc32)[C@H](O)[C@@H]1N,inactive,–
CN[C@H]1CC[C@@H](c2ccc(Cl)c(Cl)c2)c2ccc(S(N)(=O)=O)cc21,inactive,–
c1cc(-c2ccncc2)ccn1,inactive,–
O=C(N[C@@H](Cc1ccccc1)[C@@H](O)C(=O)N1C[C@@H](O)[C@@H](O)C1)c1cc2cc(Cl)ccc2[nH]1,inactive,–
O=c1c(O)c(-c2ccc(O)c(O)c2)oc2cc(O)cc(O)c12,inactive,–
CCCCCCCCCCO,inactive,–
Cc1ccc(C)c(C)c1,inactive,–
CC1=C(/C=C/C(C)=C/C=C/C(C)=C/CO)C(C)(C)CCC1,inactive,–
CCOC(=O)CCC(=O)OCC,inactive,–
Clc1cc(Cl)c(Cl)cc1Cl,inactive,–
CNCc1cc(F)ccc1Oc1ccc(Cl)c(Cl)c1,inactive,–
